Laboratory results as given in PubChem BioAssay (NCATS).
Several values for one entry are separate records, joined by “and”; a condition that tells them apart may be missing. Identical values can stand only once. Results filed as inconclusive are left out. Where a call stands in place of a potency, no number is given. Where a structure was tested more than once in an assay, its records may differ in their call. Activity calls are given as the source filed them. Unless noted, the call rests on the fitted dose curve; in most records, active means well fitted curve in the direction sought with a large enough effect; inconclusive means small, poorly fitted or top-dose-only effect, or another doubt; inactive means no such curve, though single readings can be large; an effect the other way counts as inactive or inconclusive.

Legend:
[1] = Identifying Small Molecule Inhibitors of Pancreatic Cancer Stem Cells (A278, Adherent) (AID 1259361);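 further: viability read after 48 h compound exposure; nearly all actives have a fitted effect of over 35% in size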
Summary of the method: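 Spheroids grown 14 days in stem cell media on hydrogel-coated nonadherent plates; 2D lines seeded directly. Compounds added after 4 h attachment, 48 h at 37C, 5% CO2; CellTiter-Glo luminescence normalized to DMSO (no inhibition) and no-cell wells (full inhibition).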

[2] = P-glycoprotein substrates identified in KB-8-5-11 adenocarcinoma cell line, qHTS therapeutic library screen (AID 1346987); further: nearly all actives have a fitted effect of over 65% in size; further: potency means the concentration at half of the fitted maximal effect
Summary of the method: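 Steps: plate 500 KB-8-5-11 cells/well in DMEM + 10% FCS (colchicine removed); pin compounds in dose-response; incubate 72 h, 37 degree C, 5% CO2; add CellTiter-Glo, 5 min; read luminescence.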

[3] = NS1 protein of Zika virus - qHTS assay to identify small molecule inhibitors in human HEK 293 cells (AID 1347053); further: nearly all actives have a fitted effect of over 55% in size; further: potency means the concentration at half of the fitted maximal effect
Summary of the method: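 Following 20 h seeding, HEK 293 cells took compound, then 1 h later ZIKV MR766 (MOI = 0.5). Incubation ran 24 h at 37 C before TR-FRET detection of NS1; a drop in signal indicates inhibition.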

[4] = Identifying Small Molecule Inhibitors of Pancreatic Cancer Stem Cells (Panc1, Adherent) (AID 1259362); details: Potency: viability; further: potency means the concentration at half of the fitted maximal effect
Summary of the method: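 After a 4 h attachment period, compounds were pinned into wells and cultures held 48 h under standard incubator conditions. Viability was then measured as CellTiter-Glo luminescence following 10 min at room temperature.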

[5] = target: T1, Tyrosine-protein phosphatase non-receptor type substrate 1 (Homo sapiens) + Leukocyte surface antigen CD47 (Homo sapiens) (UniProt P78324+Q08722); assay: CD47-SIRPalpha protein protein interaction - HTRF assay qHTS validation (AID 1347058; active means well fitted curve in the direction sought with a large enough effect in the signal ratio, not every such curve was filed as active; the % refers to the signal ratio;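 further: recombinant soluble extracellular CD47 with His tag and biotinylated SIRPalpha domains; series mostly up to about 38 µM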)
Summary of the method: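 TR-FRET read (Ch1/Ch2 ratio) of soluble extracellular CD47 and Avi-biotinylated SIRPalpha domains in PBS pH 7.4 with 0.05% IGEPAL; 7-point compound titration. Sequential 30 min room-temperature steps; non-biotinylated SIRPalpha as control inhibitor.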

[6] = target: T1, Tyrosine-protein phosphatase non-receptor type substrate 1 (Homo sapiens) + Leukocyte surface antigen CD47 (Homo sapiens); assay: CD47-SIRPalpha protein protein interaction - Alpha assay qHTS validation (AID 1347059);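 further: bead proximity luminescence from CD47 binding SIRPalpha after compound preincubation with SIRPalpha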
Summary of the method: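 Biotinylated Avi-tagged SIRPalpha (25 nM) preincubated 30 min with compound, then His-tagged CD47 (12.5 nM) added 30 min; AlphaScreen with Ni-NTA acceptor and streptavidin donor beads. PBS pH 7.4, 0.05% IGEPAL, room temperature; 7-point titrations.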

[7] = P-glycoprotein substrates identified in KB-3-1 adenocarcinoma cell line, qHTS therapeutic library screen (AID 1346986); further: nearly all actives have a fitted effect of over 60% in size;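 further: potency means the concentration at half of the fitted maximal effect; potency is for cytotoxicity meaning loss of cell viability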
Summary of the method: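 KB-3-1 parental and colchicine-selected P-gp-overexpressing KB-8-5-11 cells (colchicine omitted during assay), 500 cells/well, dosed in dose-response for 72 h at 37 °C; CellTiter-Glo luminescence. Cytotoxic: curve class -1.1 to -2.4, max response >50%, AC50 < 10 uM.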

[8] = Natriuretic polypeptide receptor (hNpr1) antagonism - Pilot counterscreen GloSensor control cell line (AID 1347045; calls by dose curve; further: potency means the concentration at half of the fitted maximal effect)
Summary of the method: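 Luminescence was read before and 20 min after adding 50 uM SNP, which stimulates soluble guanylyl cyclase. The HEK293 cells expressing the GloSensor cGMP sensor had been preloaded with 2% reagent for 2 h and treated with compound.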

[9] = target: Atrial natriuretic peptide receptor 1 (Homo sapiens) (UniProt P16066); assay: Natriuretic polypeptide receptor (hNpr1) antagonism - Pilot screen (AID 1347049; calls by dose curve;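 further: agonist-evoked cGMP luminescence read 20 min after hNppA addition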; further: potency means the concentration at half of the fitted maximal effect)
Summary of the method: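 HEK293 cells expressing hNpr1 and GloSensor cGMP luciferase, 1500/well, loaded with 2% GloSensor reagent 2 h, compound 30 min at room temperature; luminescence read before and 20 min after 0.1 nM hNppA stimulation.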

[10] = target: Atrial natriuretic peptide receptor 2 (Homo sapiens) (UniProt P20594); assay: Natriuretic polypeptide receptor (hNpr2) antagonism - Pilot subtype selectivity assay (AID 1347050; calls by dose curve; further: potency means the concentration at half of the fitted maximal effect)
Summary of the method: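 HEK293 cells expressing hNpr2 and a GloSensor cGMP luciferase sensor, 1500/well, preloaded 2 h with 2% GloSensor reagent, compound 30 min, then 1 nM hNppC for 20 min. Antagonism from luminescence after versus baseline pre-read; LOPAC in 1:5 titrations.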

Atrial natriuretic peptide receptor 1 (Homo sapiens), sequence (P16066 whole entry, looked up): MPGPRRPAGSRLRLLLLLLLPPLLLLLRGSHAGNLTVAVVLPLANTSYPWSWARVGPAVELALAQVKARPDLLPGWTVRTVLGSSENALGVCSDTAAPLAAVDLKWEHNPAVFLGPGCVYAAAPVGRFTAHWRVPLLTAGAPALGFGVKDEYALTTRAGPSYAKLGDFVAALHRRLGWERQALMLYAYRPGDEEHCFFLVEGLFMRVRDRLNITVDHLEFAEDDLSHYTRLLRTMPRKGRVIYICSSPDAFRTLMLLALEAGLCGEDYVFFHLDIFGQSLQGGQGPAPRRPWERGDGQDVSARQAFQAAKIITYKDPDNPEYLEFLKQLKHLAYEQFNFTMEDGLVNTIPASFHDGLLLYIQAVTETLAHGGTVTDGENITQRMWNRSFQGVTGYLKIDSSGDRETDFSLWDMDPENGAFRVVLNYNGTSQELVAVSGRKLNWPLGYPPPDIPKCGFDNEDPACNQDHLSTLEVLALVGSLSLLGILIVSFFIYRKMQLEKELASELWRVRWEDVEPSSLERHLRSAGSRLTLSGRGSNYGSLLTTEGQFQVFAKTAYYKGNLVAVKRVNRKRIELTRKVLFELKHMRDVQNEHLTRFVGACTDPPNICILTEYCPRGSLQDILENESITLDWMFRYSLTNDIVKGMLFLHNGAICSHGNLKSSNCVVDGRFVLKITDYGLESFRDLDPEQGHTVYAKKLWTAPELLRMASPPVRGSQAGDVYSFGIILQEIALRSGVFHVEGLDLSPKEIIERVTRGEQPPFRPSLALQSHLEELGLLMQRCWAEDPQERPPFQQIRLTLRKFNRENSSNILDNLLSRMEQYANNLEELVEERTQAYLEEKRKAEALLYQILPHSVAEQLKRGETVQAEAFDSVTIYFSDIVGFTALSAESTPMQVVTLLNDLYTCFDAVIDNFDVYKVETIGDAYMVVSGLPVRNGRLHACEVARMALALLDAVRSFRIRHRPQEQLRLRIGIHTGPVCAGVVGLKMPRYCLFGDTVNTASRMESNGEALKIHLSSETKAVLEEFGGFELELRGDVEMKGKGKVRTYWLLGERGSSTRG
T1 sequence (P78324 whole entry, looked up, the tested form may be a part): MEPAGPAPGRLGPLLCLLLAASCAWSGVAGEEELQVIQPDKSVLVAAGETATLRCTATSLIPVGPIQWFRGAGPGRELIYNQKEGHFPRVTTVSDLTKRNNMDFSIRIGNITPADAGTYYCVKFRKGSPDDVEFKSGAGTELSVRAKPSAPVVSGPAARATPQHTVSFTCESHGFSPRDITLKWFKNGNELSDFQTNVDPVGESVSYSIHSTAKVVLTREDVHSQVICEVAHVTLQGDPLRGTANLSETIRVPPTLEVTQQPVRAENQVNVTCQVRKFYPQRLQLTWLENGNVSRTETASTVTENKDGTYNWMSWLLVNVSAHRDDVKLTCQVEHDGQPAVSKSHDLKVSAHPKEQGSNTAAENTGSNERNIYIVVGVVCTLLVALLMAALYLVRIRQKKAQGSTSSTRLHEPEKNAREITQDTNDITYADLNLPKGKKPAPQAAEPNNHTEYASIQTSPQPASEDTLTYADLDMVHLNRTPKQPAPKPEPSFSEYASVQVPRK
T1 sequence (Q08722 whole entry, looked up, the tested form may be a part): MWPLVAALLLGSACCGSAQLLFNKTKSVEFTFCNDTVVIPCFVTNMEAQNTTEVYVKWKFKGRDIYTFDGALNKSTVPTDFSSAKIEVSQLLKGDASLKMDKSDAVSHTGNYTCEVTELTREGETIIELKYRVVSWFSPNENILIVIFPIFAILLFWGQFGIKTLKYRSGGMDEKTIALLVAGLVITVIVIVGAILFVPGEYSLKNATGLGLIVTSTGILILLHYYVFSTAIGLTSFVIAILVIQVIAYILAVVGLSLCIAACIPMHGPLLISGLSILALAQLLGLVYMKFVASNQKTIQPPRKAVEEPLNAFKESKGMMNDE
Atrial natriuretic peptide receptor 2 (Homo sapiens), sequence (P20594 whole entry, looked up): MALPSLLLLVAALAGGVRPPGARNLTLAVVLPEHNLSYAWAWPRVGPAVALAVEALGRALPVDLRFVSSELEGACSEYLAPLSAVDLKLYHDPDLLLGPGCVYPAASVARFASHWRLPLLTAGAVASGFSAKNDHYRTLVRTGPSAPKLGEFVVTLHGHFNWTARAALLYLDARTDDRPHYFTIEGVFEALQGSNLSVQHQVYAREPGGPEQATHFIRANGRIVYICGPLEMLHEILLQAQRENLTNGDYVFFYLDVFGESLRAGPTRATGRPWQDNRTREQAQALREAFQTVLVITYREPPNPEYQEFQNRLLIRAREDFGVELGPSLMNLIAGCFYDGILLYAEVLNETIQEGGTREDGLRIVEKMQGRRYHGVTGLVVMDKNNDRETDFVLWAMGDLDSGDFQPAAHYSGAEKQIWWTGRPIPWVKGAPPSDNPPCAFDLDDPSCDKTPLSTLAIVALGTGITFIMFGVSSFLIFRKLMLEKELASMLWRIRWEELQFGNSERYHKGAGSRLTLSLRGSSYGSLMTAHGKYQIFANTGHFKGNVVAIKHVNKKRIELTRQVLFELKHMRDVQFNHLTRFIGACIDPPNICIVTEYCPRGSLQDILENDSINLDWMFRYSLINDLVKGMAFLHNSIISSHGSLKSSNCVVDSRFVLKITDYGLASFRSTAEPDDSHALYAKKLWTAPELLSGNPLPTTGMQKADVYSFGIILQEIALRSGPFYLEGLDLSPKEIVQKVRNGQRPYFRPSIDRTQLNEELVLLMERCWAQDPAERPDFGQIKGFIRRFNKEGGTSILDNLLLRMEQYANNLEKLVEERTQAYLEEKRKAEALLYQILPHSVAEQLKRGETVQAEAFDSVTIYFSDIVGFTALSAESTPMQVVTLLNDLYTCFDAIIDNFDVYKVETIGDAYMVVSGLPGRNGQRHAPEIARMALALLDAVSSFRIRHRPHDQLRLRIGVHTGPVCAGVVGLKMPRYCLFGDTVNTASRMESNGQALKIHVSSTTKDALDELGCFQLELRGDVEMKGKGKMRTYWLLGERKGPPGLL

| Structure (SMILES) | IC50 (viability decrease) [1] | Potency [2] | Potency [3] | Potency [4] | outcome [5] | outcome [6] | Potency [7] | Potency [8] | Potency [9] | Potency [10] |
| --- | --- | --- | --- | --- | --- | --- | --- | --- | --- | --- |
| CC1=C2C[C@@H]3[C@@H](CC=C4C[C@@H](O)CC[C@@]43C)[C@@H]2CC[C@]12O[C@H]1C[C@H](C)CN[C@H]1[C@H]2C | inactive | inactive | inactive |  |  |  |  |  |  |  |
| Cn1c(CCCC(=O)O)nc2cc(N(CCCl)CCCl)ccc21 | inactive | inactive | inactive and 20.9 µM (active) | inactive | inactive | inactive |  |  |  |  |
| CCCC(C)(COC(N)=O)COC(=O)NC(C)C (stereo not drawn) |  | inactive | inactive |  |  |  | inactive | inactive | inactive | inactive |
| CCCN1CCC[C@@H]2Cc3[nH]ncc3C[C@H]21 |  | inactive | inactive |  | inactive | inactive |  | inactive | inactive | inactive |
| COC1(CS(=O)c2ccccc2)CCN(CCc2c[nH]c3ccc(F)cc23)CC1 (stereo not drawn) | inactive | inactive | inactive | inactive |  |  |  |  |  |  |
| O=C(O)P(=O)(O)O |  | inactive |  |  |  |  | inactive |  |  |  |
| Nc1ccncc1 |  | inactive | inactive |  | inactive | inactive |  | inactive | inactive | inactive |
| CCC1(C2=NCCN2)Cc2ccccc2O1 (stereo not drawn) |  | inactive | inactive |  | inactive | inactive |  | inactive | inactive | inactive |
| C=C(C)[C@H]1Cc2c(ccc3c2O[C@@H]2COc4cc(OC)c(OC)cc4[C@@H]2C3=O)O1 |  | 13 nM (active) and 2.64 µM (active) | inactive |  | inactive |  |  | 117 nM (active) | 135 nM (active) | 82.6 nM (active) |
| CCOC(=O)C1(c2ccccc2)CCN(CCC(C#N)(c2ccccc2)c2ccccc2)CC1 |  | 9.2 µM (active) and 15.8 µM (active) |  |  |  |  |  |  |  |  |
| CNCC(O)c1ccc(O)cc1 (stereo not drawn) |  | inactive | inactive |  | inactive | inactive | inactive | inactive | inactive | inactive |
| Cc1ccc(S(=O)(=O)N[C@@H](CCCCN)C(=O)CCl)cc1 |  | inactive | inactive |  | inactive | inactive |  | inactive | inactive | inactive |
| Cc1cccc(C)c1NC(=O)CN1CCCC1=O |  | inactive | inactive |  | inactive | inactive |  | inactive | inactive | inactive |
| C[C@@H]1[C@@H](CC(C[C@H]2O[C@@H]3O[C@]4(C)CC[C@@H]5[C@H](C)CC[C@@H]([C@H]2C)[C@@]35OO4)C[S+](=O)([O-])c2ccc(COC(=O)N(C)C)cc2)O[C@@H]2O[C@]3(C)CC[C@H]4[C@H](C)CC[C@@H]1[C@@]24OO3 (stereo partly drawn) | 41.8 nM (active) |  |  | 37.2 nM (active) |  |  |  |  |  |  |
| NCC(CC(=O)O)c1ccc(Cl)cc1 (stereo not drawn) |  | inactive | inactive |  | inactive | inactive |  | inactive | inactive | inactive |
| CC(CCc1ccccc1)NC(C)C(O)c1ccc(O)cc1 (stereo not drawn) |  | inactive | inactive |  | inactive | inactive |  | inactive | inactive | inactive |
| c1ccc(C2CC2)c(OCC2=NCCN2)c1 |  | inactive | inactive |  | inactive | inactive |  | inactive | inactive | inactive |
| C[C@]12CCC(=O)C(O)=C1CC[C@@H]1[C@@H]2CC[C@]2(C)C(=O)CC[C@@H]12 |  | inactive | inactive | inactive |  |  |  |  | inactive | inactive |
| COc1ccc2c(c1OC)CN1CCc3cc4c(cc3C1C2)OCO4 (stereo not drawn) |  | inactive | inactive |  |  |  | 9200 nM (active) |  |  |  |
| O=C(O)C(=O)c1cn(Cc2ccccc2)c2ccc(-c3ccc(OC(F)(F)F)cc3)cc12 |  | inactive |  |  |  |  | inactive |  |  |  |
| COC[C@H]1OC(=O)c2coc3c2[C@@]1(C)C1=C(C3=O)C2CCC(=O)[C@@]2(C)C[C@H]1OC(C)=O (stereo partly drawn) | 23500 nM (active) | inactive | inactive | 296 nM (active) | inactive | inactive | inactive | inactive | inactive | inactive |
| NCC(O)c1ccc(O)cc1 (stereo not drawn) |  | inactive | inactive |  | inactive | inactive |  | inactive | inactive | inactive |
| NN=C(N)N |  | inactive | inactive |  | inactive | inactive |  | inactive | inactive | inactive |
| CNC(=O)N1N=C(c2ccc(N)cc2)c2cc3c(cc2CC1C)OCO3 (stereo not drawn) | 7430 nM (active) |  | inactive |  |  |  |  |  |  |  |
| CNC(=O)c1ccc(N2C(=S)N(c3ccc(C#N)c(C(F)(F)F)c3)C(=O)C23CCC3)cc1F | 23500 nM (active) | inactive | inactive |  |  |  |  |  |  |  |
| Cc1sc2c(c1C)C(c1ccc(Cl)cc1)=N[C@@H](CC(=O)OC(C)(C)C)c1nnc(C)n1-2 |  | 469 nM (active) |  | 4180 nM (active) |  |  |  |  |  |  |
| O=C1CC[C@@]2(O)[C@H]3Cc4ccc(O)c5c4[C@@]2(CCN3CC2CC2)[C@H]1O5 |  | inactive | inactive |  |  |  | inactive |  |  |  |
